Usually viability stands for a read-out of living cells in per cent, often relative to untreated cells. For orientation: inhibition means the relative decrease from the control value, in per cent.

We go through three compounds from PubChem BioAssay.

Values joined by “and” are separate entries in the source; they are usually repeats but may differ in a detail not shown here. Identical values can stand only once. Active and inactive are the calls of the source.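 Rule for the calls, unless noted: active = thallium flux through the channel raised or lowered by more than 3 SD from vehicle-only wells, actives on both sides; inactive = the rest.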

Test [1] is described as follows: P. berghei load reduction in hepatocytes – cell-based, HepG2, luciferase luminescence, HepG2 viability, primary screen (AID 624349; in the data active = parasite load remaining mostly below about 12%, no sharp cut-off; inactive = mostly above about 10%;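 note: 100% = mean of DMSO negative control wells on the same plate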). Particulars: P. berghei liver stage in HepG2, luciferase luminescence, concentration not given here; parasite load remaining: stronger effect = lower value; viability: measured here: HepG2 viability without parasites.
A short description of test [2]: signal quenchers or enhancers, Cy5 substrate/SSB – biochemical, NIH Clinical Collection, E. coli SSB, artefact control for HCV NS3 helicase inhibitor project (AID 743268; call rule not given here). The following applies: Cy5-oligo bound E. coli SSB, fluorescence interference.
Test [3] concerns Hepatitis C virus NS3 helicase. As to the kind of experiment: blockers of NS3h binding to DNA – biochemical, fluorescence polarization, NIH Clinical Collection, primary screen (AID 743270; call rule not given here). Particulars: NS3 helicase binding to Cy5-dT15 DNA, stronger effect = higher value, concentration not given here. In general terms: Polarisation of emitted light reports the rotation of a fluorescent probe.

Test [4] addresses Single-stranded DNA-binding protein (Escherichia coli (strain K12)) (UniProt P0AGE0). As to the kind of experiment: SSB-ssDNA binding inhibitors – biochemical, fluorescence polarization, NIH Clinical Collection, counter-screen for HCV NS3 helicase inhibitor project (AID 743271; in the data active = inhibition above about 28%). The following applies: E. coli SSB-DNA binding, stronger effect = higher value, concentration not given here.
Test [5] in a line: compounds distorting NS3 helicase fluorescence signal – biochemical, NIH Clinical Collection, artefact control for HCV NS3 helicase inhibitor project (AID 743272; call rule not given here;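 note: HCV NS3 helicase with a Cy5 labelled single stranded DNA probe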). Particulars: fluorescence interference counterscreen, HCV NS3 helicase assay; stronger effect = lower value.
Test [6] is described as follows: modulation of C. elegans fzo-1 (AID 1259413; call rule not given here;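 note: fzo-1 mutant C. elegans worms in liquid wells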). Particulars: C. elegans fzo-1 modulator screen, mean read-out; stronger effect = higher value.
A short description of test [7]: viability loss with induced miR-34 in A549 – imaging, A549 dox-inducible miR-34, nuclei and caspase counts, primary screen (AID 1347080;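 active = compounds whose cell count with miR-34 switched on is under 0.7 times the count with it off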). Particulars: A549 miR-34 inducible, Hoechst nuclei count, 48 h.
The nature of test [8]: MELAS cybrid and Rieske KO viability enhancers – cell-based, MELAS cybrids, Rieske KO mouse fibroblasts, CellTiter-Glo, primary screen (AID 1508586;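 active = mean z-score across replicates of 1.96 or higher in either the MELAS or the Rieske mutant cell line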;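 note: z relative to plate mean and SD of compound and empty wells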). Particulars: low glucose. On the technique in general: Cellular ATP, detected with luciferase, serves as a proxy for viable cell number.
The subject of the next test is F380Y. Briefly: BK channel mutant inhibitors and activators – cell-based, U2OS BacMam, thallium flux, beta subunits, selectivity assay, profiling panel (AID 1259406).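 Note: initial slope of Thallos dye fluorescence rise after thallium is added; log ratio against the mean of 0.3% DMSO vehicle wells on the same plate.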 Particulars: U2OS BacMam BK variants, at 30 µM.
For the next test, the system named is F380Y/beta1. The test is described as above. Particulars: U2OS BacMam BK variants, at 30 µM.
The test system of another test is F380Y/beta2Delta. The description is as above. The following applies: U2OS BacMam BK variants, at 30 µM.
Another test has as its system F380Y/beta4. The description is as above. The following applies: U2OS BacMam BK variants, at 30 µM.
Test [9] has as its target Calcium-activated potassium channel subunit alpha-1 (Homo sapiens) + Leucine-rich repeat-containing protein 26 (Homo sapiens) (UniProt Q12791+Q2I0M4). Described as above. The following applies: U2OS BacMam BK variants, F380Y/Slo1WT/gamma1, at 30 µM.
A further test relates to R275C. The test is described as above. Particulars: U2OS BacMam BK variants, at 30 µM.
The test system of another test is R275C/beta1. Described as above. The following applies: U2OS BacMam BK variants, at 30 µM.
For the next test, the system named is R275C/beta2Delta. Described as above. The following applies: U2OS BacMam BK variants, at 30 µM.
The subject of the next test is R275C/beta4. The test is described as above. Particulars: U2OS BacMam BK variants, at 30 µM.
A further test relates to R275C/Slo1WT/beta2. The description is as above. Particulars: U2OS BacMam BK variants, at 30 µM.
A short description of test [10]: EMT-state selective cytotoxicity in co-culture – imaging, PC-3E GFP, TEM4-18 mCherry, primary screen (AID 1345086;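 active = compounds killing one labelled cell type while sparing the other, by normalised counts and ratio limits, not self-fluorescent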;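 note: cells exposed to compound for 72 h before imaging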;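 for red/green cell ratio (normalised): normalised mesenchymal count divided by normalised epithelial count so high means epithelial killing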). The following applies: PC-3E GFP / TEM4-18 mCherry co-culture, imaging cell counts, at 1 µM.
Setting [11] is: stronger effect = lower value, cell number ratio, induced over uninduced.
Where [12] appears, read: measured here: relative caspase fold change +Dox/-Dox.
Where [13] appears, read: measured here: total cells with miR-34 induction, stronger effect = lower value.
[14] abbreviates: measured here: total cells without miR-34 induction.
The mark [15] stands for this setting: MELAS cybrid survival, CellTiter-Glo 48 h, stronger effect = higher value.
Setting [16] is: Rieske KO mouse fibroblast survival, CellTiter-Glo 72 h.

Chain of Calcium-activated potassium channel subunit alpha-1 (Homo sapiens) + Leucine-rich repeat-containing protein 26 (Homo sapiens) (Q2I0M4 whole entry, looked up, one chain of several): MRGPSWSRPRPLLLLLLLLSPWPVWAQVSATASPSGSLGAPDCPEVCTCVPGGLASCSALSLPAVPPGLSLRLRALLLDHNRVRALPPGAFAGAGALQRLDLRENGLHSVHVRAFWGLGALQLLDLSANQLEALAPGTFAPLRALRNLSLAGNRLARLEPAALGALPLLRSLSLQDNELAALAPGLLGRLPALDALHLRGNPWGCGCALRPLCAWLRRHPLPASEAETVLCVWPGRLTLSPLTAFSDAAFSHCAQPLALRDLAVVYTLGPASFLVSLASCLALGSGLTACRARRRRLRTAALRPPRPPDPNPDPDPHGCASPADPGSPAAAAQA

In the case of `CC(=O)NC[C@H]1CN(c2ccc(N3CCOCC3)c(F)c2)C(=O)O1`, in test [1], the parasite load remaining was 99.9% (inactive) and 45% (inactive). The viability in [1] was 74.1% and 114%. Further, the fluorescence ratio in [2] is 1.07 (inactive); in test [5], 1.04 (inactive). The inhibition in test [3] is 6.73% (inactive); in test [4] it was 2.21% (inactive). Also, the mean signal in test [6] is 269 (inactive). In addition, the fold change was 1.08 (inactive) and 0.926 (inactive) in test [7] (setting [11]); 1.57 and 0.639 in [7] (setting [12]). In addition, the cell count was 10400 and 9730 in [7] (setting [13]); 9600 and 10500 in test [7] (setting [14]). For the same compound, the z-score in test [8] (setting [15]) was -0.794 (inactive) and 0.174 (inactive); in test [8] (setting [16]) it was -2.51 and -1.01. The log fold change Tl+ flux in the test on F380Y was 0.0386 (inactive); in the test on F380Y/beta1, 0.0152 (inactive); with F380Y/beta2Delta, -0.0137 (inactive); in the test on F380Y/beta4 it was -0.01 (inactive); in test [9], -0.0237 (inactive); in the test on R275C, -0.0414 (inactive). For the same compound, the log fold change Tl+ flux in the test on R275C/beta1 was 0.0265 (inactive); in the test on R275C/beta2Delta, 0.023 (inactive); in the test with R275C/beta4 it was 0.00539 (inactive); with R275C/Slo1WT/beta2, 0.0288 (inactive).
In the case of `CN(C)CCCC1(c2ccc(F)cc2)OCc2cc(C#N)ccc21` (stereo unspecified), the fluorescence ratio is 1.03 (inactive) and 1.01 (inactive) in test [2]; 0.99 (inactive) and 1.03 (inactive) in test [5]. Besides, the inhibition in test [3] is -5.94% (inactive) and -0.45% (inactive); in test [4] it was -1.64% (inactive) and 0.29% (inactive). Moreover, in test [6], the mean signal was 220 (inactive). In addition, the red/green cell ratio (normalised) in test [10] (actives lie on both sides, counts scaled to control wells, 1 = unselective) is 1.17 (inactive). The values for the normalised cell number in test [10] (measured here: epithelial PC-3E GFP cell survival) and in test [10] (measured here: mesenchymal TEM4-18 mCherry cell survival) were 1.12 and 1.31, respectively. Also, the z-score is -0.338 (inactive) and 0.623 (inactive) and -0.34 (inactive) in [8] (setting [15]); -0.153 and 0.348 and -0.881 in test [8] (setting [16]). For the same compound, the log fold change Tl+ flux in the test on F380Y is 0.0263 (inactive) and 0.0749 (inactive); in the test with F380Y/beta1 it was 0.0236 (inactive) and -0.0159 (inactive); in the test on F380Y/beta2Delta, 0.0311 (inactive) and 0.0638 (inactive); with F380Y/beta4, 0.0583 (inactive) and -0.00121 (inactive); in test [9], 0.0169 (inactive) and -0.0497 (inactive); in the test on R275C, -0.0255 (inactive) and -0.00148 (inactive). Moreover, the log fold change Tl+ flux with R275C/beta1 is 0.0362 (inactive) and 0.0712 (inactive); with R275C/beta2Delta it was 0.0568 (inactive) and 0.0646 (inactive); in the test on R275C/beta4, 0.0241 (inactive) and 0.0131 (inactive); in the test on R275C/Slo1WT/beta2, 0.0494 (inactive) and 0.00231 (inactive).
Take `CNCC[C@@H](Oc1ccccc1C)c1ccccc1`: the parasite load remaining in [1] was 70.5% (inactive). In test [1], the viability stood at 66.2%. For the same compound, the figures for the fluorescence ratio in test [2] and in test [5] were 1.06 (inactive) and 0.98 (inactive), respectively. For the same compound, the results for the inhibition in [3] and in test [4] were -0.4% (inactive) and -3.95% (inactive), respectively. For the same compound, the mean signal in [6] is 246 (inactive). The fold change in [7] (setting [11]) is 0.908 (inactive); in [7] (setting [12]), 1.95. The cell count worked out at 7910 in [7] (setting [13]) and 8710 in test [7] (setting [14]). For the same compound, the z-score in test [8] (setting [15]) is -1.06 (inactive); in [8] (setting [16]), -0.171. In addition, the log fold change Tl+ flux with F380Y was 0.0847 (inactive); in the test with F380Y/beta1 it was -0.000881 (inactive); in the test on F380Y/beta2Delta it was 0.0334 (inactive); in the test with F380Y/beta4 it was 0.0851 (inactive); in test [9], -0.0181 (inactive); in the test with R275C it was -0.0128 (inactive). Moreover, the log fold change Tl+ flux is 0.0385 (inactive) in the test with R275C/beta1, 0.125 (active) in the test with R275C/beta2Delta, 0.0404 (inactive) in the test with R275C/beta4 and -0.0597 (inactive) in the test with R275C/Slo1WT/beta2.
